This passage reports AC50 and outcome results from PubChem BioAssay (EPA / NIEHS).

Values joined by “and” are separate entries in the source; they are usually repeats but may differ in a detail not shown here. Equal values may be shown once. More than one record can exist for a structure, and the calls need not agree. Active and inactive are the calls of the source. Rule for the calls: active = hit-call score of the fitted dose curve at least 0.9, where 1 is the maximum; inactive = score below 0.9.

In general, AC50 refers to the midpoint of the concentration-response curve, whichever way the signal moves.

The experiment is described as follows: ATG_Oct_MLP_CIS: Attagene CIS-FACTORIAL HepG2 Assay for human Octamer-Binding Transcription Factor (Oct) (AID 2282993). To be noted: HepG2 Attagene cis-factorial Oct reporter, mRNA; actives raise or lower the signal. In short, it runs like this: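 HepG2 cells transiently transfected with cis-promoter-driven multiplexed reporter transcription units, dosed for 24 h. Reporter mRNA quantified by RT-PCR, fluorescent labelling, HpaI digestion and capillary electrophoresis; bidirectional fits versus DMSO baseline.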
`CCCCCOC(=O)c1ccccc1C(=O)OCCCCC`: the AC50 is 161 µM (active).

`c1ccc(C2CO2)cc1` (centres undefined): the outcome was inactive. With `Clc1ccccc1Cl`, the call was inactive. Turning to `Brc1ccc(Oc2ccccc2)cc1`, the half-maximal activity concentration (AC50) was 177 µM (active). `[Cl-].[Cl-].[Hg+2]`: the outcome was inactive. With `CN(C)[C@@H]1C(=O)C(C(N)=O)=C(O)[C@@]2(O)C(=O)C3=C(O)c4c(O)cccc4[C@@](C)(O)[C@H]3C[C@@H]12`, the result was inactive.

For the compound `Oc1ccc2ccc3cccc4ccc1c2c34`, the call was inactive. The same measure, in the same setting: for `[As]#[In]` the value was “inactive”; for `ClCCOCCCl`, “inactive”. Still for that read-out and setting: then `CN(C)C(=O)Nc1ccc(Cl)cc1`, with “inactive”. Regarding `CCNS(=O)(=O)C(F)(F)C(F)(F)C(F)(F)C(F)(F)C(F)(F)C(F)(F)C(F)(F)C(F)(F)F`, the AC50 was 96.5 µM (active) and the outcome was inactive.

On to `O=[N+]([O-])C(Br)(CO)CO`, for which the AC50 was 156 µM (active). `Cn1cc(-c2ccccc2)c(=O)c(-c2cccc(C(F)(F)F)c2)c1`: the call was inactive. Regarding `CC(C)N(Cc1ccccc1)C(=O)C(C)(C)C`, the outcome was inactive. Still for that read-out and setting: for `O=C(Nc1ccccc1)c1ccccc1I` the value was “inactive”. For `C[C@]12C=CC3=C4CCC(=O)C=C4CC[C@H]3[C@@H]1CC[C@@H]2O`, the AC50 was 71.1 µM (active) and 13.9 µM (active) and 9.62 µM (active); the call was inactive. In the case of `CNC(=O)Oc1cccc2c1OC(C)(C)C2`, the result was inactive. Still for that read-out and setting: then `CN(C)c1ccccc1`, with “inactive”; and `CN(C)c1ccc(C(=O)c2ccc(N(C)C)cc2)cc1`, with “inactive”. As to `O=C(O)C1C2CCC(O2)C1C(=O)O` (centres undefined), the AC50 is 75.4 µM (active). The same measure, in the same setting: for `CCCCCCCCn1sccc1=O` the value was 15.9 µM (active). On to `c1ccc(N=Nc2ccccc2)cc1`, for which the compound was called inactive.
